# Lassa entry inh: Lassa virus entry inhibition | Potency, µM (highest dose often 37.9 µM), for inactives: top-dose activity change, negative = inhibition, usual class: inhibitors | Lassa virus pseudotype entry inhibition, cell reporter | 1.2% of 300,000 active; calls by dose curve; tested in HEK293 cells; further: potency means the concentration at half of the fitted maximal effect; nearly all actives have a fitted effect of over 50% in size
# FMDV antiviral: foot and mouth disease virus antiviral activity. FMDV antiviral cell-based qHTS. Potency, µM (doses to about 57.9 µM), without a hit: top-dose activity change, negative = inhibition, most hits filed as inhibitors. 1.2% of 410,000 active. AID 1159524; calls by dose curve; tested in HEK293T cells; further: read-out not given here; potency means the concentration at half of the fitted maximal effect; nearly all actives have a fitted effect of over 45% in size
# MARV entry inh: Marburg virus entry inhibition; Potency, µM (doses to about 37.8 µM), without a hit: top-dose activity change, negative = inhibition, most hits filed as inhibitors; Marburg virus pseudotyped entry inhibition, cell reporter; 1.8% of 300,000 active; calls by dose curve; tested in HEK293 cells; further: potency means the concentration at half of the fitted maximal effect
# Vaccinia Venus: vaccinia inhibition (Venus reporter) | Vaccinia virus Venus reporter expression, fluorescence | Potency, µM (highest dose often 36.5 µM), without a hit: top-dose activity change, negative = inhibition, actives largely listed as inhibitors | 0.46% of 330,000 active | AID 720580; calls by dose curve; tested in A549 cells; further: potency means the concentration at half of the fitted maximal effect; nearly all actives have a fitted effect of over 30% in size
# Vaccinia mCherry: vaccinia inhibition (mCherry reporter) | Vaccinia virus mCherry reporter infection, fluorescence | Potency, µM (series often up to 36.5 µM), inactives show at the top dose activity change, negative = inhibition, hits mostly inhibitors | 0.63% of 310,000 active | AID 720579; calls by dose curve; tested in A549 cells; further: potency means the concentration at half of the fitted maximal effect; nearly all actives have a fitted effect of over 35% in size
# HCMV antiviral: human cytomegalovirus inhibition | HFF cells, HCMV-luciferase reporter, 72 h; hits give low values | activity change, negative = inhibition, % at 57.5 µM | 4.5% of 410,000 active | AID 1259415; in the data active means activity change below about -60%; inconclusive means no clear call, values can overlap the other calls; inactive means above about -39%
#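 HFF cells seeded 16 h at 37C, treated with compounds, infected with luciferase-reporter HCMV at MOI 1 PFU/cell; luciferase read at 72 h post infection, normalized to buffer-only and Salinomycin controls.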
# * hit, by the source's call; i = inactive; ? = inconclusive; . = no result given; [ ] = dose if it differs, or a comment. This is a sample that favours compounds with a hit; in the whole collection about 6.5% have one here. On the % scale 0 is the no-effect control and ±100 the full control effect.
SMILES,Lassa entry inh,FMDV antiviral,MARV entry inh,Vaccinia Venus,Vaccinia mCherry,HCMV antiviral
COc1ccc(CN2CCOc3ccc(CN4CCC(Oc5cccnc5)CC4)cc3C2)c(F)c1,.,?,.,-27.7%,-9.9%,.
CCOc1ccc(/C=C/c2nc(C#N)c(N3CCN(c4ccc(OC)cc4)CC3)o2)cc1,6.1%[46.1 µM],-14.2%,-15.9%[46.1 µM],-26.3%,i,-32.2
Cc1ccccc1Cn1nc(C)c(NC(=O)c2sc3ccccc3c2Cl)c1C,-17.7%,31.6µM*,?,?,-24.5%,-30.3
COc1ccc(C(=O)/C=C/Sc2nc3ccccc3o2)cc1,-1.7%[46.1 µM],?,?,-11.7%,i,-105.1*
CCOc1ccc(CCNC(=O)C2CC(=O)N(CCc3ccc(OC)c(OC)c3)C2)cc1OCC (centres undefined),27.4%,-15.8%,-3.7%,-20.9%,-16.7%,-14.4
CC1(C(=O)NCCCN2CCCC2=O)CCN1CCc1ccccc1 (centres undefined),.,-6.7%,.,10.2%,34.8%,7.5
COc1ccc(CCNc2nc(-c3ccc(NC(C)=O)cc3)cs2)cc1OC,?,25.1µM*,?,-18.2%,-6.0%,-12.0
COc1ccc(CCNc2c3ccccc3nc3ccccc23)cc1OC,?,-20.0%,?,-6.6%[7.34 µM],-10.9%[7.34 µM],-102.4*
CC(=O)Nc1ccc(OS(=O)(=O)c2ccc([N+](=O)[O-])cc2)cc1,.,3.4%,.,.,.,-62.2*
CC(C)/C(C=O)=C(/NC1CCCCC1)c1ccccc1,?,?,-26.5%,2.7%,i,-11.7
CC(=O)NC1=NN(C(C)=O)C(C)(c2ccc(C)o2)S1 (centres undefined),-21.5%[46.1 µM],20.4%,4.6%[46.1 µM],-12.1%,-5.0%,-28.0
COc1cccc(N2CCN(C(=O)c3ccc(CS(=O)c4cccc(Cl)c4)o3)CC2)c1 (centres undefined),-24.9%[46.1 µM],-22.4%,.,-18.7%,4.6%,-69.5*
CCc1c(C(=O)NC2CCCc3ccccc32)[nH]c(C)c1C(C)=O (centres undefined),.,21.6%,.,.,.,-83.4*
COc1ccc(NC(=O)NC2CCCc3ccccc32)c(OC)c1 (centres undefined),-6.7%[46.1 µM],-22.7%,-17.0%[46.1 µM],-16.9%,-11.7%,-4.6
O=c1[nH]c2ccc(NCc3ccccc3OCc3ccc(Cl)cc3)cc2[nH]1,.,?,.,.,.,-73.0*
N#C/C(=C/c1ccc(N2CCCC2)c([N+](=O)[O-])c1)c1nc2ccccc2[nH]1,7.1%,4.4%,15.4%,.,.,10.4
O=C(C1CCN(S(=O)(=O)c2cccc3cccnc23)CC1)N1CCN(c2ccc(Cl)cc2)CC1,.,-29.8%,2.7%,-24.1%,8.4%,-79.2*
O=[N+]([O-])c1ccc(/C=N/NS(=O)(=O)c2ccc(Cl)cc2)o1,-6.7%,0.0%,0.8%,-9.5%,-14.4%,-10.4
Cc1ccc(-c2[nH]ncc2/C=N/n2c(COc3ccccc3C)nc3ccccc3c2=O)cc1,?,-16.6%,11.2µM*,11.2µM*,?,-88.7*
Cc1cccc(C(=O)N2CCc3cc(CNC(=O)c4ccnn4C)ccc32)c1,?,20µM*,.,-13.3%,i,3.8
CC(=O)c1ccc(NC(=O)Nc2ccc3snnc3c2)cc1,?,30.3%,5.0%[46.1 µM],-10.2%,-13.0%,52.9
O=C(COC(=O)CCc1nc2ccccc2c(=O)[nH]1)Nc1ccc(Cl)cn1,.,-2.7%,.,1.8%,-10.3%,-4.4
Cc1ccc2oc(Nc3nc(-c4ccccc4)cc(=O)[nH]3)nc2c1,-17.3%,?,?,-14.6%,-0.3%,-101.1*
O=C(NCC1CCC2(CCN(Cc3ccccc3O)CC2)O1)C1CCCO1 (centres undefined),.,-7.5%,.,-3.3%,-10.1%,.
O=C(c1cccc2ccccc12)N1CCN(S(=O)(=O)c2ccccc2)CC1,.,.,.,-6.7%,-2.9%,.
SMILES,Lassa entry inh,FMDV antiviral,MARV entry inh,Vaccinia Venus,Vaccinia mCherry,HCMV antiviral
O=C1C=CC2C3C(=O)N(c4ccccc4)C(=O)C3C1N2Cc1ccccc1 (centres undefined),25.1µM*,10µM*,?,?,28.2µM*,-77.9*
Cc1cnc(CNC(=O)c2c3n(c(C)cc2=O)-c2ccccc2SC(c2ccsc2)C3)cn1 (centres undefined),.,-15.1%,.,-10.4%,-11.7%,.
O=C(N/N=C\c1cc(Br)cs1)c1ccncc1,.,21.1%,.,.,.,-5.4
O=C(Nc1nc2ccccc2n1CCN1CCOCC1)c1cn(-c2ccccc2)nc1-c1ccccc1,?,0.0%,?,?,28.2µM*,?
COc1cccc2c1C(=O)c1c(O)c3c(c(O)c1C2=O)CC(O)(C(=O)CO)CC3OC1CC(N(C)C)C(O)C(C)O1 (centres undefined),?,-5.2%,?,i,i,-98.4*
COc1ccc(OC)c(-n2cnc3cc(C(=O)NCCc4ccccc4)ccc32)c1,6.8%[46.1 µM],31.8%,.,-13.2%,-3.2%,22.1
CCOc1ccccc1CNc1ncnc2c1nc1n2CCCC1,?,-0.6%,.,-5.6%,i,-81.2*
O=C(Cc1ccc(N2CCNC2=O)cc1)N1CCCC(Nc2ccc(F)c(F)c2)C1 (centres undefined),-0.7%[46.1 µM],-12.1%,?,-8.6%,?,-61.4*
Oc1ccc(NCc2ccccc2OCc2ccccc2)cc1,?,17.4%,?,19.5%,15.7%,?
Cc1ccc(S(=O)(=O)Nc2cccc3cccnc23)c([N+](=O)[O-])c1,10µM*,?,?,?,?,-98.1*
Cc1ccc2nc(-c3ccc(NC(=S)NC4CC(C)(C)NC(C)(C)C4)cc3)sc2c1,?,62.9%,?,-19.6%,-6.2%,-102.0*
CCOC(=O)c1[nH]nc(-c2cc(CC)c(O)cc2O)c1-c1cscn1,?,8.91µM*,?,.,.,-102.6*
COc1ccccc1C1CN(CCNC(=O)[C@@H]2CSC(=O)N2)Cc2ccccc2O1 (some centres undefined),.,58.0%,.,-7.3%,-7.8%,.
O=C1S/C(=C\C=C\c2ccco2)C(=O)N1c1ccc(O)cc1,?,?,20.6µM*,-14.3%,i,?
Cc1cc(C)c(C#N)c(SCc2cn3ccccc3n2)n1,16.2%,-21.3%,19.2%,-21.5%,-6.4%,-77.1*
O=C1Cc2cc(NS(=O)(=O)c3ccc([N+](=O)[O-])cc3)cc3c2N1CCC3,6.2%,-17.3%,1.1%,?,10µM*,-9.3
O=C(NCC1CCCCC1)c1cc2ccccc2cc1O,?,2.6%,?,-23.9%,?,-75.0*
COc1cc(=O)n2c(c1C(=O)N(C)Cc1nonc1C)CCN(C(=O)c1cc(C)ccc1C)CC2,.,-9.2%,.,-1.0%,-2.9%,.
C=CCn1c(SCC(=O)c2ccccc2)nnc1-c1cc2ccccc2o1,-26.2%,39.8µM*,?,-28.5%,.,?
O=C1CCC[C@H]2[C@@H](Cc3ccccc3)[C@@H](NS(=O)(=O)c3ccc(-c4ccccc4)cc3)CC[C@]23CCCN13,.,.,.,.,.,-32.8
CCN1/C(=C/c2cc[n+](CCCS(=O)(=O)[O-])c3ccccc23)Sc2ccccc21,?,-19.1%,9.2%[46.1 µM],222.1%,i,?
CC(C)(C)c1ccc(C(=O)NCc2nnc(SCC(=O)N3CCCC3)o2)cc1,.,-20.8%,.,-12.8%,-5.7%,8.0
O=C(Nc1ccccc1)OCCOc1ccc(Cl)cc1Cl,?,-6.8%,?,-1.4%,-12.9%,2.8
O=C(Nc1ccc(NC(=O)C2CC2)nc1)c1ccccn1,?,-21.4%,?,-16.2%,-17.7%,30.4
CCc1cc(C(=O)N2CCOc3ccc(CN4CCN(Cc5ccccn5)CC4)cc3C2)no1,.,-13.7%,.,5.5%,-12.2%,.

# Compound activity (PubChem)
